In PubChem BioAssay (NCI):
About 83,000 compounds went through this panel and 20% of them were active in at least one assay; those are over-represented in the sample as a whole.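 Results are percent growth after 48 hours of single-concentration exposure. 100 means growth as in untreated cells, lower positive values show inhibition; negative values down to -100 show cell death.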 Unmarked numbers belong to inactive results. Activity calls are given as the source filed them. The calls were made as follows: active = growth percent below 10; inactive = the rest.

Experiments:
Test in all cases: NCI-60 one-dose screen, 48 h (100 = growth as untreated, 0 = no growth, -100 = all killed)
Conditions in all cases: 10 µM unless noted
[1] = tested on: HCT-15 colon
[2] = tested on: HT29 colon
[3] = tested on: SNB-75 CNS
[4] = tested on: SNB-19 CNS
[5] = tested on: U251 CNS
[6] = tested on: PC-3 prostate
[7] = tested on: SK-MEL-5 melanoma
[8] = tested on: UACC-62 melanoma
[9] = tested on: SK-MEL-28 melanoma
[10] = tested on: SK-MEL-2 melanoma
[11] = tested on: EKVX NSCLC
[12] = tested on: SN12C renal
[13] = tested on: UO-31 renal
[14] = tested on: TK-10 renal
[15] = tested on: ACHN renal
[16] = tested on: CAKI-1 renal
[17] = tested on: A498 renal
[18] = tested on: CCRF-CEM leukemia
[19] = tested on: MOLT-4 leukemia

Row | SMILES | growth [1] | growth [2] | growth [3] | growth [4] | growth [5] | growth [6] | growth [7] | growth [8] | growth [9] | growth [10] | growth [11] | growth [12] | growth [13] | growth [14] | growth [15] | growth [16] | growth [17] | growth [18] | growth [19]
1 | Nc1nc(C(F)(F)F)cs1 | 104% | 112% | 91.7% | 105% | 103% | 102% | 104% | 101% | 110% | 108% | 94.5% | 111% | 93.8% | 98.1% | 113% | 96.7% | 114% | 109% | 112%
2 | O=C1Nc2cc(Cl)ccc2/C1=C/c1cccc(OCc2ccccn2)c1 | 7.16% (active) | 0.146% (active) | 51.3% | 20.5% | -17.4% (active) | 20.1% | 6.08% (active) | 5.17% (active) | 39.5% | 41% | 15% | -15% (active) | 29.7% | 35.5% | 16.9% | 16.8% | 123% | 2.33% (active) | 4.01% (active)
3 | N#Cc1c(-c2ccc(Br)cc2)nc2n[nH]c(-c3ccc(Br)cc3)c2c1-c1ccc(C(F)(F)F)cc1 | 5.75% (active) | 20.6% | -3.08% (active) | 20.5% | 20.7% | 14.5% | 14.3% | 0.103% (active) | 49.5% | -37.7% (active) | 5.95% (active) | 19.2% | 11.9% | 70% | 13.1% | 2.69% (active) | 92.3% | 13.9% | 4.06% (active)
4 | CCOC(=O)C1=C(N)N(c2ccccc2)C2=C(C(=O)CC(C)(C)C2)C1c1ccc(Cl)cc1Cl (centres undefined) | 14% | 35% | 41.2% | 28.1% | 27.6% | 9.99% (active) | -1.66% (active) | 27.2% | 51.3% | -12.3% (active) | 18.8% | 20.6% | 16.8% | 36.6% | 17.1% | 23.1% | 46.8% | 19.3% | 7.23% (active)
5 | C=C1CC[C@@H]2[C@]3(C)COC(c4cn[nH]c4-c4ccccc4)O[C@@H]3CC[C@@]2(C)[C@@H]1C/C=C1/C(=O)OCC1O (some centres undefined) | -81% (active) | -79% (active) | 105% | 45.3% | -18.6% (active) | 33.3% | -77.2% (active) | -12.7% (active) | -55.2% (active) | 73.8% | -45.2% (active) | 21.9% | -0.824% (active) | -8.55% (active) | 11% | 11.4% | 137% | 2.72% (active) | 4.6% (active)
6 | COc1ccc(-c2c(Nn3cnnn3)no[n+]2[O-])cc1 | 31.3% | 39.4% | 29.6% | 71% | 55.4% | 59.4% | 75.7% | 47.5% | 85.5% | 82.5% | 53.7% | 33.3% | 20.8% | 62.5% | 34.1% | 25.7% | 63.9% | 40.6% | 27.9%
7 | Cc1c(C(=O)NNC(=O)c2ccc(Cl)cc2)nnn1-c1ccc(Br)cc1 | 98.3% | 96.4% | 90.6% | 97% | 112% | 99.9% | 97.7% | 90.5% | 95.7% | 107% | 99.4% | 102% | 75.9% | 95.4% | 102% | 87.9% | 139% | 90.3% | 85.4%
8 | COc1cc2c(c(OC)c1OC)C(=O)CC(c1cccc(NC(=O)c3cc(NC(=O)[C@@H](N)CO)ccc3C)c1)O2 (some centres undefined) | 110% | 102% | 135% | 109% | 112% | 107% | 104% | 109% | 109% | 111% | 108% | 102% | 92% | 105% | 107% | 99.9% | 126% | 102% | 114%
9 | N#Cc1c(-c2ccc(Br)cc2)nc2n[nH]c(-c3ccc(Br)cc3)c2c1-c1ccc(F)cc1 | 98.6% | 87.9% | 94.5% | 102% | 96.7% | 89% | 95.1% | 87% | 102% | 109% | 70.7% | 85.2% | 65.3% | 135% | 91.2% | 70.1% | 163% | 102% | 74.9%
10 | CC1=C(C(=O)c2ccccc2)C(c2cccc3ccccc23)n2c(nc3ccccc32)N1 (centres undefined) | 70.3% | 50.5% | 60.3% | 66.1% | 17% | 53.2% | 62.1% | 37.5% | 84.1% | 106% | 58.4% | 75.3% | 81.8% | 83.8% | 88.5% | 55.7% | 153% | 55.9% | 52.3%
11 | NS(=O)(=O)c1ccc(N=Nc2c(O)n(CC(=O)Nc3ccccc3)c3ccccc23)cc1 | 16% | 2.37% (active) | 42.2% | 20.2% | -15.1% (active) | 20.8% | 24.6% | 22.1% | -2.1% (active) | 42.7% | 38.4% | 52.7% | 31.1% | 84% | 11% | 7.36% (active) | 60% | 50.2% | 7.09% (active)
12 | N#Cc1cnn(C(=O)c2ccccc2Br)c1NC(=O)c1ccc(Br)cc1Cl | 101% | 104% | 106% | 97.2% | 93.3% | 103% | 98.6% | 101% | 103% | 111% | 100% | 104% | 85.9% | 101% | 103% | 94.5% | 106% | 94.5% | 99.9%
13 | C=C1CC[C@@H]2[C@]3(C)COC(c4cn(-c5ccccc5)nc4-c4ccccc4)O[C@@H]3CC[C@@]2(C)[C@@H]1C/C=C1/C(=O)OC[C@H]1O (some centres undefined) | -87% (active) | -70.4% (active) | -18.8% (active) | -60.8% (active) | -88.5% (active) | -26.8% (active) | -100% (active) | -93.8% (active) | -84.2% (active) | -81.1% (active) | -63.5% (active) | -67.1% (active) | -78.1% (active) | -57.3% (active) | -95.5% (active) | -39.7% (active) | -13.9% (active) | 31.5% | -45.7% (active)
14 | CC(=O)Nc1cccc(Nc2nc(N[C@H]3CCCc4ccccc43)c3ccccc3n2)c1 | 97.5% | 104% | 90.6% | 96.9% | 105% | 115% | 105% | 92% | 104% | 123% | 98.7% | 103% | 91.8% | 99.1% | 102% | 89.5% | 105% | 103% | 100%
15 | Cn1cc(-c2nc(N)nnc2-c2c[nH]c3ccc(F)cc23)c2cccnc21 | 51.8% | 44.5% | 7.07% (active) | 39% | 35.7% | 51.2% | 35.3% | 29.8% | 75.1% | 85.6% | 62.3% | 49.3% | 14.8% | 44.6% | 14.9% | 12.6% | 36.8% | 27.5% | 18.2%
16 | NS(=O)(=O)c1ccc(NNC(=O)CCC(=O)c2ccccc2)cc1 | 104% | 104% | 91.9% | 98.3% | 101% | 97.6% | 99.1% | 99.9% | 112% | 107% | 103% | 92.5% | 84% | 109% | 101% | 90.2% | 94.2% | 75.1% | 89.8%
